Key:
Assay in all cases: log2 ratio of Biotin-Ahx-Ub-VS probe labelling (fragment/DMSO); higher = less target engagement (more negative = stronger competition), active = hit call of the paper (q ≤ 0.05, log2 ratio ≤ -1)
Conditions in all cases: compound concentration: 200 uM; treatment time: 3 h
[1] = target: USP34 (UniProt Q70CQ2)
Summary of the method: (§1)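 Using Biotin-Ahx-Ub-VS at 0.5 µM final for 1 h, DUBs were labelled in HEK293T lysate (495 µg per sample) that had first been treated in triplicate with fragment at 200 µM or vehicle for 3 h. NeutrAvidin enrichment, LysC and trypsin digestion and diaPASEF LC-MS/MS followed. Spectronaut label-free quantities were global-median-normalised. Values are average log2 fragment/vehicle ratios by unpaired t-test, using proteins with ≥2 unique peptides.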

[2] = target: T1, USP36 (UniProt Q9P275)
T1 sequence (whole entry): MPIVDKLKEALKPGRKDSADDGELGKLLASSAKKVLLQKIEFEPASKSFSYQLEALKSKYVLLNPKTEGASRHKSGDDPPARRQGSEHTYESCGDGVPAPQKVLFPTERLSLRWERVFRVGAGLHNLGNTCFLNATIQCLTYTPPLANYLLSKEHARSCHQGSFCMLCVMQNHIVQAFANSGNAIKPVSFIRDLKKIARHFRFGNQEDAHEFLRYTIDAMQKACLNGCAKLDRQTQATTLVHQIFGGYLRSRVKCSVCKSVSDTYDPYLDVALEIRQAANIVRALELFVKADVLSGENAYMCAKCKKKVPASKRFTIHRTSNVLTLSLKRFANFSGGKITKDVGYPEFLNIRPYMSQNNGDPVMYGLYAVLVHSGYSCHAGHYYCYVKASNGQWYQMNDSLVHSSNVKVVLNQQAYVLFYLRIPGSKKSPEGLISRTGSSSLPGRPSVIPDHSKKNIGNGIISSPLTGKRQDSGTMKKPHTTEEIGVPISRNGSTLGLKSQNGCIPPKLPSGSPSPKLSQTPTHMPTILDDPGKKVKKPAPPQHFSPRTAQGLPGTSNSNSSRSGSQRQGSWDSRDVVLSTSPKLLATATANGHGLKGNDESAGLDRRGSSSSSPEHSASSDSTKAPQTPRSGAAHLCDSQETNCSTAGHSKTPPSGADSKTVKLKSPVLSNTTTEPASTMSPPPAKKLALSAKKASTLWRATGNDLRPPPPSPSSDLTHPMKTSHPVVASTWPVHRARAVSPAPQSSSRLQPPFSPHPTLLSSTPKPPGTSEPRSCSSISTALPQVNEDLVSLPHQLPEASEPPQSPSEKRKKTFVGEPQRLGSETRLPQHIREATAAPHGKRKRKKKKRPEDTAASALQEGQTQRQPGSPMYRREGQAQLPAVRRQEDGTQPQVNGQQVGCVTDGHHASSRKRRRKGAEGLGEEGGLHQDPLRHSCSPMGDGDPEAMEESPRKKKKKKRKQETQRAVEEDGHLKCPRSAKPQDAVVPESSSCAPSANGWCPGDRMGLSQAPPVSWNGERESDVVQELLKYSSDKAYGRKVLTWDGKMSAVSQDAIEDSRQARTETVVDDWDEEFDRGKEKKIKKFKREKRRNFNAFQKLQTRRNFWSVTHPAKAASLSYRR
Summary of the method: as §1

[3] = target: T2, USP38 (UniProt Q8NB14)
T2 sequence (whole entry): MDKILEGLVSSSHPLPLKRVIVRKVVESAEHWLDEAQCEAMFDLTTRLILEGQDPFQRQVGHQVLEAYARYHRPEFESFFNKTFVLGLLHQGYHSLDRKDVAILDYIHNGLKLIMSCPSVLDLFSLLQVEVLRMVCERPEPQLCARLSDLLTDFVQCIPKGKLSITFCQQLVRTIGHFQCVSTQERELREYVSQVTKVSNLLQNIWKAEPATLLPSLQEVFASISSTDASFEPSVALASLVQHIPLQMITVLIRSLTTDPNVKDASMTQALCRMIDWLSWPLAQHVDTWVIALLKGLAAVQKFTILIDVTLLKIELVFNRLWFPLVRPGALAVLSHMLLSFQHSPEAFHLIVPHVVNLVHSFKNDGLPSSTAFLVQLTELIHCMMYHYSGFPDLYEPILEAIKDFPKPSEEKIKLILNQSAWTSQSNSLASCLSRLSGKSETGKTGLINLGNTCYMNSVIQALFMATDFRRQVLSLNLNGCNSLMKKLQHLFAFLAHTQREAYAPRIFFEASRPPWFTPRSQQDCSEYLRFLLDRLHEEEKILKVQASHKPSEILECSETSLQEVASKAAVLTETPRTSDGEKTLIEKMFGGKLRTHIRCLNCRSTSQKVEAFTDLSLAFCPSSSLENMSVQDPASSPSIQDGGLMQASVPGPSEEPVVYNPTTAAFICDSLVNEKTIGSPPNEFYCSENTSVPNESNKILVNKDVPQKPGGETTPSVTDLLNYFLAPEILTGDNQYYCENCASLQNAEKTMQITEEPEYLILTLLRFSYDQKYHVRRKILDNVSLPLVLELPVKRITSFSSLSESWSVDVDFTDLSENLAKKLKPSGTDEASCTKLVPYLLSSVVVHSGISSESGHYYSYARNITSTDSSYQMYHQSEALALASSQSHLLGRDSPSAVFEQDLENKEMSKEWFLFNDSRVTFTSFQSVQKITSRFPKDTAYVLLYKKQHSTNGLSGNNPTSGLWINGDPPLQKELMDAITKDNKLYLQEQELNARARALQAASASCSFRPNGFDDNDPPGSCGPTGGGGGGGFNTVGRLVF
Summary of the method: as §1

[4] = target: T3, USP39 (UniProt Q53GS9)
T3 sequence (whole entry): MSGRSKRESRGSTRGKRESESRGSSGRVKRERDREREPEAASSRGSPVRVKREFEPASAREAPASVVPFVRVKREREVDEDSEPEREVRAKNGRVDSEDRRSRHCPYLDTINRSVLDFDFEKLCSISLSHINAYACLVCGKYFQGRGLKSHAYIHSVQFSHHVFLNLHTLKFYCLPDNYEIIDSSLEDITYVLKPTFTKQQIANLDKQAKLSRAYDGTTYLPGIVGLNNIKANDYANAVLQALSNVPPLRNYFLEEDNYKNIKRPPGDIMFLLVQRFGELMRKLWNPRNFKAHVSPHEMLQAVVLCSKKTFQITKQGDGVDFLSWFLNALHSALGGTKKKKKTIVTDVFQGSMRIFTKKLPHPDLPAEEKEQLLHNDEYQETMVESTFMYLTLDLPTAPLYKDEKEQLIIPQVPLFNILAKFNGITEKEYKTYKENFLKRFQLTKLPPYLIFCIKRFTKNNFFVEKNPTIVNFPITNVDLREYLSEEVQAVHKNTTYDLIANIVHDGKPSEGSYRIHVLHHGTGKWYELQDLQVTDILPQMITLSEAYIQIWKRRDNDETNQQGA
Summary of the method: as §1

[5] = target: T4, USP4 (UniProt Q13107)
T4 sequence (whole entry): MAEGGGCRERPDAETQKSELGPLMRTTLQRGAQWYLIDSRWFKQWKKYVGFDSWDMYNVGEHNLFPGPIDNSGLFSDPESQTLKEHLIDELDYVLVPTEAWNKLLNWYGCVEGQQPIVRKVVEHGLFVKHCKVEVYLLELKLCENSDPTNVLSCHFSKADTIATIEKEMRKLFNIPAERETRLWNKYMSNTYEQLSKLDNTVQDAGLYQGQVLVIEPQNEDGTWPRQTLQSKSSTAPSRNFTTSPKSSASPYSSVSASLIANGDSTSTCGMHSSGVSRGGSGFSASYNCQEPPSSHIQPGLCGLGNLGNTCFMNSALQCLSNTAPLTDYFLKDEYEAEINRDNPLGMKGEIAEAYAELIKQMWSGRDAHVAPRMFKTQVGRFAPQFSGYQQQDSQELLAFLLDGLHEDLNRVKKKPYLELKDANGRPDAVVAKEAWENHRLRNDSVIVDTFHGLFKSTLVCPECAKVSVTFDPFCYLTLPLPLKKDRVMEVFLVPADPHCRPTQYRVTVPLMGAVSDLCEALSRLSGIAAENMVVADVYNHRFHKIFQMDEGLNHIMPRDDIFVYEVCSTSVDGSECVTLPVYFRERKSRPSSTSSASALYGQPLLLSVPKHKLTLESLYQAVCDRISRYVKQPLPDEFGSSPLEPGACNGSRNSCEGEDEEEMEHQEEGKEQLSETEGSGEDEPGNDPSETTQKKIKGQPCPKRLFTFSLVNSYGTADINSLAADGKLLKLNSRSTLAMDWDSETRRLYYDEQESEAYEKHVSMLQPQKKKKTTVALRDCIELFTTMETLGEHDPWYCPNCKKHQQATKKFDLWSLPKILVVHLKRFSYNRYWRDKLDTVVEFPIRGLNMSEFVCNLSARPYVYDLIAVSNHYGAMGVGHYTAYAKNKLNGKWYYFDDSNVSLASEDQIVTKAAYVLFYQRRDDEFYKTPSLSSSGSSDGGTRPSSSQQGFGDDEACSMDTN
Summary of the method: as §1

Measured: log2 ratio of Biotin-Ahx-Ub-VS probe labelling

Chain of USP34 (Q70CQ2 whole entry, the tested form may be a part): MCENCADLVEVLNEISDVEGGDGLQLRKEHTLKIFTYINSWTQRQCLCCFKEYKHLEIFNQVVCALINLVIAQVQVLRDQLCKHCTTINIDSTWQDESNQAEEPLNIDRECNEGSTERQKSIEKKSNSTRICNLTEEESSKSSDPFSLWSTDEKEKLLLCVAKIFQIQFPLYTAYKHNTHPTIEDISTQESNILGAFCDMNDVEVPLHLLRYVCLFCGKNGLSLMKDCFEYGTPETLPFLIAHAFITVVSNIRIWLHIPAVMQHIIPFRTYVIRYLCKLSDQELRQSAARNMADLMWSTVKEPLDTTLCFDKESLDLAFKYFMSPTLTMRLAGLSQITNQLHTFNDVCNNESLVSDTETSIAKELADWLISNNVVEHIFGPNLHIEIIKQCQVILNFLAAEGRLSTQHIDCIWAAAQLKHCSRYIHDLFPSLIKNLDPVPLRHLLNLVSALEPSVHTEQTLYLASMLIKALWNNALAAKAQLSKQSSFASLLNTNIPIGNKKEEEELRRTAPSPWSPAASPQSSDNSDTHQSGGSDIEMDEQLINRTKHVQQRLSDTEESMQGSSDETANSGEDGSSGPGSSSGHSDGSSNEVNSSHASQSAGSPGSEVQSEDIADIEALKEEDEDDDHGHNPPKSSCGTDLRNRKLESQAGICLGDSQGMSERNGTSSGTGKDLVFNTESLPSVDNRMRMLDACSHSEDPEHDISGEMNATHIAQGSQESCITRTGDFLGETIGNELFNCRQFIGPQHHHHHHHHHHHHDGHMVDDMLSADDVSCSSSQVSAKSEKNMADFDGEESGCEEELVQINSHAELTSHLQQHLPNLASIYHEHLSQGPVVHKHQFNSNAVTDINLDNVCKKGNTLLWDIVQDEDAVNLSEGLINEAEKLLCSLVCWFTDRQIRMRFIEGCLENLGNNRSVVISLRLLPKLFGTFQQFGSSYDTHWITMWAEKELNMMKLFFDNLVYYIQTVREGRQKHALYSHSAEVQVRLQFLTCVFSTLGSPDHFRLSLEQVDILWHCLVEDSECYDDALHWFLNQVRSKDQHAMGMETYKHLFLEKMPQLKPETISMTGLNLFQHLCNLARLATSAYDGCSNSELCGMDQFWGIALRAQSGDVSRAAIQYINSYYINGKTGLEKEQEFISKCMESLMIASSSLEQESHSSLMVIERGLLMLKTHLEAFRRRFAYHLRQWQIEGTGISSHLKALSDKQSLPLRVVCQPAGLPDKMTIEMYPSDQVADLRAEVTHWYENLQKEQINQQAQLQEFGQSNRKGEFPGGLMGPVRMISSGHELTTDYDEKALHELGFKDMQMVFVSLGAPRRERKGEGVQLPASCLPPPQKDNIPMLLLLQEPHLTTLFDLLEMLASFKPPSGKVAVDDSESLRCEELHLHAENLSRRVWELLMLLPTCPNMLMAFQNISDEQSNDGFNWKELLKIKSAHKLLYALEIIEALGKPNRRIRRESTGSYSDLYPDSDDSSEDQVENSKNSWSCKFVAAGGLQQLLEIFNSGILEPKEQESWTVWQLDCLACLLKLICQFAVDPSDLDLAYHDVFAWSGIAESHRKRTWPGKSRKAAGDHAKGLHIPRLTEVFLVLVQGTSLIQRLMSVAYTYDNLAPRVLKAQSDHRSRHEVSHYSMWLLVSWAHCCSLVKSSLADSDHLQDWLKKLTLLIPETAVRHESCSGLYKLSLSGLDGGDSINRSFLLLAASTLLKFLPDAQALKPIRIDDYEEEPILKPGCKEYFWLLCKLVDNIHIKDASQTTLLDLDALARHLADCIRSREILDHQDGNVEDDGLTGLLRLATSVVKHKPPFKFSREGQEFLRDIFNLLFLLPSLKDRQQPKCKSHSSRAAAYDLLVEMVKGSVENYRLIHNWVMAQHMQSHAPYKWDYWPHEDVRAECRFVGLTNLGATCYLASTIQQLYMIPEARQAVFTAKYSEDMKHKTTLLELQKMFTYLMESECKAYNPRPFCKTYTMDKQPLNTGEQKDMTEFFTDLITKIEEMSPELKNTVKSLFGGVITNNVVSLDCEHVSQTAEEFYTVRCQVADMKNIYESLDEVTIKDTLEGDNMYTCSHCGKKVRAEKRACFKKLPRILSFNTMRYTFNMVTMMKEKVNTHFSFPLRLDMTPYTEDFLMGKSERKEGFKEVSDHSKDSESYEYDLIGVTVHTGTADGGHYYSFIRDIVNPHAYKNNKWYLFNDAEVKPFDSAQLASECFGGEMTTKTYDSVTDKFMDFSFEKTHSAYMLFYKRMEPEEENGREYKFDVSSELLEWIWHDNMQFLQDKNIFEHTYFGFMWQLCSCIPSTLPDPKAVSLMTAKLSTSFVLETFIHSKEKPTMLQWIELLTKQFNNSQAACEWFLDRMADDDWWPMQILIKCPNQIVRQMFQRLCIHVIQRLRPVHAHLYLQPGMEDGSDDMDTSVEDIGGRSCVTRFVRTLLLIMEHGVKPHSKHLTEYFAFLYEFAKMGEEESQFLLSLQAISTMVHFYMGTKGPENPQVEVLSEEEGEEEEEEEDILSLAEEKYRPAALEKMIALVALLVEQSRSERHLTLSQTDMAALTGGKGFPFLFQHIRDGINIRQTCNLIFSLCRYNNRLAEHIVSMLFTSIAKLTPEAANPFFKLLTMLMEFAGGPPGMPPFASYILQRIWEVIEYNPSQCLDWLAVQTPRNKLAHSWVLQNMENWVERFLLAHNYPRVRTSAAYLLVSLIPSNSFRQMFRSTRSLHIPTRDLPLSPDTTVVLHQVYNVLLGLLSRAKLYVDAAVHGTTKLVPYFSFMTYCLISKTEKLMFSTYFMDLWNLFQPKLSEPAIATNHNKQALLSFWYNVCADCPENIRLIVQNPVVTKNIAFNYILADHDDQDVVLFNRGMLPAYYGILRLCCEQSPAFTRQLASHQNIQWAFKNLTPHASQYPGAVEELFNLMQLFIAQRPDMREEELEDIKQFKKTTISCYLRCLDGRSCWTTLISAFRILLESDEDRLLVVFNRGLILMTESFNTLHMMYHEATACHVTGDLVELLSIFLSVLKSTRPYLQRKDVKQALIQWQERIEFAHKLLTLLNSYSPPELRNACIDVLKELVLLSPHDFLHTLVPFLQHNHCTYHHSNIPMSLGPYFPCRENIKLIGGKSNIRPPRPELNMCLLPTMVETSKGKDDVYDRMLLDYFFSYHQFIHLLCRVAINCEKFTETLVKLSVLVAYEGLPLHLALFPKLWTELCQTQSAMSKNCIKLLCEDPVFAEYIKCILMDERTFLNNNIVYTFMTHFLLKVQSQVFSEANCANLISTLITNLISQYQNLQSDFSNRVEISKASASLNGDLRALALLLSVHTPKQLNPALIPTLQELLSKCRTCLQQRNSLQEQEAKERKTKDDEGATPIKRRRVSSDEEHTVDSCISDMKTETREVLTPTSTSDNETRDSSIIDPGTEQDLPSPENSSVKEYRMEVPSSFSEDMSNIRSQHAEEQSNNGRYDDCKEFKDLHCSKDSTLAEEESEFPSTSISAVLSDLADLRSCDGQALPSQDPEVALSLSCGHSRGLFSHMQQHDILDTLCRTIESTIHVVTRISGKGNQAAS

CC1(NC(=O)CCl)CCS(=O)(=O)C1 (stereo not given)
inactive: [1] -0.257 | [2] -0.302 | [3] -0.653 | [4] -0.0411 | [5] -0.424

From the supplement of paper PMC11732987, “Enantioselective OTUD7B fragment discovery through chemoproteomics screening and high-throughput optimisation” (Communications Chemistry, 2025)
